Reference: the supplement of paper PMC3334620
The full ranking holds about 33,000 sequences; the median of “E-score (-0.5 to 0.5)” is about -0.015, and the highest 2% start at about 0.3. The list comes from a sample in which the highest values are over-represented; it also holds similar and randomly drawn sequences.

target: T1, Abf1 (UniProt P14164); test: PBM E-score (8-mer binding enrichment) (E-score (-0.5 to 0.5)); higher = stronger / more preferred TF binding; conditions: protein concentration: 200 nM; construct: GST-full length
T1 sequence: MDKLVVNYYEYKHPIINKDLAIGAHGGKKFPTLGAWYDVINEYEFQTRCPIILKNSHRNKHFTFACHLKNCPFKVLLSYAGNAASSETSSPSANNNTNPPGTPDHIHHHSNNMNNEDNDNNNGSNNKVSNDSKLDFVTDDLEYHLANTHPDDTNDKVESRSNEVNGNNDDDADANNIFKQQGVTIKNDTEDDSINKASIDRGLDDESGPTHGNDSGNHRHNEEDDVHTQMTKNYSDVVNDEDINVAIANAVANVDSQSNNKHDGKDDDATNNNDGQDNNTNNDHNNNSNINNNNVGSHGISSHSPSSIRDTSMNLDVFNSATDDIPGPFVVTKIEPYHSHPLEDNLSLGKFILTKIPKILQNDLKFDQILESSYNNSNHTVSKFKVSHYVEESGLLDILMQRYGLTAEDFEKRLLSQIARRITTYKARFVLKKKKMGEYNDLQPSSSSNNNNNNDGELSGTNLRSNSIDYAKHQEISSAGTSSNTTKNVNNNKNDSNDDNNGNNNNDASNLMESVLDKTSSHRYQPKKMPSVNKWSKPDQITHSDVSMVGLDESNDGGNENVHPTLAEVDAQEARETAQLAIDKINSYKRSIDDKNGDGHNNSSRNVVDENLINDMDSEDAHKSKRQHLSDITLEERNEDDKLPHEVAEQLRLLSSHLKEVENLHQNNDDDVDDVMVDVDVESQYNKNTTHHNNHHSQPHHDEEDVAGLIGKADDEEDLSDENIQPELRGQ
Protocol: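 Universal 'all 10-mer' protein binding microarrays (Agilent AMADID 015681) probed with GST-tagged S. cerevisiae TFs (full-length or DBD) made by in vitro transcription/translation (PURExpress), about 100-200 nM. Bound TF was detected with fluorescent anti-GST. Each ungapped 8-mer (which stands for itself and its reverse complement) is scored by the PBM enrichment score (E-score), a modified Wilcoxon-Mann-Whitney statistic from -0.5 to +0.5, computed with the Universal PBM Analysis Suite. Scale: above 0.35 generally sequence-specific binding.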

Sequence | PBM E-score
CGTGAGTC | 0.0135
AGCACTTC | 0.0874
AAACTTCT | 0.211
AATATATC | 0.139
CGTTTATA | 0.196
CGAGCTTA | -0.0534
GCCGTACA | 0.294
CGAGGATC | 0.101
ATCACGCA | 0.272
TGATAAAA | 0.337
CAGTAATC | -0.00799
ACGTATCA | 0.33
AACCACAT | 0.182
CGTAGAAG | 0.222
AACGGAAT | 0.15
GAATGACA | 0.311
ACCGTATC | 0.225
ATCAGGAC | 0.103
ATACACGA | 0.179
ATCATGTC | 0.356
TACCAAAA | 0.0276
AAATGAAA | 0.214
GCCAGGCA | -0.186
GAAATTCA | 0.0636
CAGTGAGC | -0.118
ACCGTACA | 0.327

Sequence | PBM E-score
CGCGTGAG | 0.00035
ATCGTCAA | 0.342
GTCCCAAC | 0.0207
CATGTACA | -0.0299
ATATACCG | 0.268
AGACATCG | 0.111
GCCATGAA | -0.0667
CGATGATA | 0.305
ATGATACA | 0.202
GATCGCGC | 0.121
ACCTCATA | 0.195
ATCCCCGC | -0.211
AAGGTTTC | -0.0855
ATCGAAAA | 0.0388
AGGGTGAG | -0.102
ACATCATC | 0.328
AGTGTTTG | -0.0678
AGGCTCTA | -0.247
TATACGAA | 0.368
AATCTCTC | 0.0576
ATGGCTAA | -0.0715
ATGATTGG | -0.094
AGACGATA | 0.27
AATGATAG | 0.229
ATGGGGAA | -0.104
CGTATACG | 0.195

Sequence | PBM E-score
CGTACGCA | 0.217
CCGTATAC | 0.272
CATGACAC | 0.218
TGATTCAA | 0.0649
GGTGATCA | 0.305
AAAGTGAG | 0.2
CATGTCAC | 0.383
GGGCGCGA | 0.0618
CCTCCCAG | -0.196
ACAGGGGC | -0.194
GACCGTGC | 0.108
CCGCCGTC | 0.334
CCTCACTC | 0.0309
GTGACAAA | 0.412
CACTTCGA | 0.223
ATACGTAA | 0.24
ATTGTCAC | 0.398
CAACCGAG | -0.0944
ACTCGTCT | 0.0807
ACGACGGC | 0.164
ATCATTTG | 0.276
CCGACGAA | 0.205
GAAGTGAA | 0.064
AGCACTTG | -0.314
GTGCCTTA | 0.0147
ATTGACAA | 0.0759

Sequence | PBM E-score
ACGATAAG | 0.243
ACCCAGAA | -0.0336
ATATCGGG | 0.018
ACTTAGGC | -0.111
CAGTAATA | 0.304
AACATCAG | 0.0871
CCGGTTCC | -0.286
ATCTTATG | 0.0695
ATGATCTC | 0.296
CGTACCAA | 0.353
GCATATGA | 0.028
CGTATGAA | 0.426
GAGGGACA | -0.103
GGTCACGA | 0.27
CCAAACCG | -0.0285
AATTTATC | 0.314
CATCCTCC | -0.127
ATGAAGAG | 0.0548
AGTGATGG | 0.056
ATTACGAA | 0.281
GGGGACGA | 0.135
GATATAAA | 0.22
ACCGTGCC | 0.0366
GGTCATTA | 0.134
ACACGGCG | 0.305
ACGAACGT | 0.289

Sequence | PBM E-score
GCGTCGCA | -0.0267
ACTGACGG | -0.0335
CATTTATC | 0.222
CTAGGGCA | -0.273
CCCCAGGA | -0.301
ATACATTC | 0.0799
CCGACAAA | -0.0368
CACTGATA | -0.056
ATGTACGC | 0.027
CGCTGCCG | -0.0244
CCGCACGG | 0.0967
GAACGCGA | -0.146
CCGTACAC | 0.3
AAAATGAC | 0.297
CTGTGCAA | 0.0274
ACTACGAA | 0.205
GACGTGCA | 0.358
TCAGGACA | 0.156
GGTACGTA | 0.0572
CGTATATC | 0.255
ATATCATA | 0.33
GGTAGGAA | -0.0834
GGTGATTA | 0.242
TCGCATAA | 0.205
CATGATCA | 0.33
AAATGACC | 0.215

Sequence | PBM E-score
AGACGAAC | 0.24
GAGCCGTA | 0.347
CATATCAC | 0.389
ATAAGTGG | 0.126
GGTGATGA | 0.34
GGGTGATA | 0.38
CTACGTGC | -0.0934
GCGTGATA | 0.353
AGAAGACT | -0.0993
CGTTAGTC | 0.00116
CCGCGACG | 0.32
CTCACGTC | 0.0288
AGATGCTC | 0.0161
CTCACCGC | 0.0255
CTTCGACC | -0.0331
CCGAACGA | 0.251
TGTGACAA | 0.221
GGTATATA | 0.161
AACGATTA | 0.172
GACTGCGA | -0.206
GAATGGAC | 0.0322
AAACCTGC | -0.168
GGTGACCA | 0.0526
AGATGATG | 0.216
AGATGCAT | -0.058
CGTAGAAA | 0.318

Sequence | PBM E-score
CCGCACGC | -0.186
CGACGAAC | 0.168
GCACACGA | 0.303
GTTGATAA | 0.199
AATTTCGT | 0.36
CGTATATA | 0.357
ATGGCGAG | 0.0386
AGATGACA | 0.316
CCCGTACA | 0.263
ATCGTGCC | 0.276
TACCGCGA | -0.111
AGAGTGAG | 0.0964
CATCCGAC | 0.151
AACGTACG | 0.222
GTCGTGTA | 0.239
ATCATTCA | 0.278
ATCTCGCG | 0.206
TCCGTAGA | 0.143
CATCGTCC | 0.137
AGCCGTAC | 0.238
TCTCCAAA | -0.0776
AGTGATCG | 0.239
